Screens (PubChem BioAssay)
D1 potentiator = Potentiators of Human D1 Dopamine Receptor: qHTS; D(1A) dopamine receptor (Homo sapiens), P21728; potentiation, % at 10 µM; hit rate 0.036% among 360,000; HEK293 TREx D1 cells, calcium flux, dopamine EC20 potentiation; in the data active = potentiation above about 30%; also: 0% is about no effect
Target sequence (P21728 whole entry, looked up): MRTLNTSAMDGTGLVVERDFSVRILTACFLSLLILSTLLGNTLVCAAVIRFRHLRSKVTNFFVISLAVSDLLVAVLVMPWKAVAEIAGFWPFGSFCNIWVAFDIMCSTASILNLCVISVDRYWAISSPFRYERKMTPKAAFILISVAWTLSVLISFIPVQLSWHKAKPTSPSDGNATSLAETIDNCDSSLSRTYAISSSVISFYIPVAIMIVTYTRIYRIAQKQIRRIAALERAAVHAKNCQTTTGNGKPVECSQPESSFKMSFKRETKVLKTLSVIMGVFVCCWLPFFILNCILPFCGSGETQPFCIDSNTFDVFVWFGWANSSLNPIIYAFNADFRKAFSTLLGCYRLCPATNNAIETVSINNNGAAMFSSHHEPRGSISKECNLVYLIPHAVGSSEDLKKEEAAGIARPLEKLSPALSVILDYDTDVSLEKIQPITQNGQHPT
DRD3 antagonist = qHTS of D3 Dopamine Receptor Antagonist: qHTS. D(3) dopamine receptor (Homo sapiens), P35462. hit rate 2.5% among 360,000. max response, negative = inhibition, %. AID 652054, 2013. D3R cells, DiscoveRx beta-arrestin luminescence, antagonist mode; active compounds read low; in the data active = max response below about -50%; inconclusive = no clear call, values can overlap the other calls; also: % is scaled to controls: 0 for no effect and ±100 for the full control effect
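Cells plated overnight at 1500 cells/well, then exposed to library compounds with dopamine controls for 90 minutes at 37 degrees C. DiscoveRx reagent added for 30–60 minutes at room temperature; luminescence read, quantitative HTS format.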
D1 ag = Allosteric Agonists of the Human D1 Dopamine Receptor: qHTS; D(1A) dopamine receptor (Homo sapiens), P21728; HEK293 T-REx D1 cells, calcium flux, agonist mode; activation, % at 2 µM; hit rate 1% among 360,000; in the data active = activation above about 30%; also: 0% is about no effect
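Agonism was scored from calcium flux recorded over 180 s (1 read/s) after pintool compound addition, following a 10-cycle baseline. Cells were inducible force-coupled HEK293 TREx D1, plated overnight at 30 C and loaded with no-wash calcium dye.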
D3 ag = qHTS of D3 Dopamine Receptor Agonist: qHTS. max activation, %. D3R DiscoveRx beta-arrestin cells, luminescence, 90 min. D(3) dopamine receptor (Homo sapiens), P35462. hit rate 0.58% among 410,000; in the data active = max activation above about 30%; also: 0% is about no effect
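Cells at 1500/well, incubated overnight, then treated with pinned compounds (dopamine as control) for 90 min at 37 degrees C. DiscoveRx reagent added for 30 - 60 minutes at room temperature; luminescence read.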
D1 antag = Antagonist of Human D 1 Dopamine Receptor: qHTS; HEK293 TREx D1 cells, calcium flux, dopamine EC80; active compounds read low; activity change, negative = inhibition, % at 10 µM; hit rate 3.2% among 360,000; AID 504652, 2011; in the data active = activity change below about -30%; also: % is scaled to controls: 0 for no effect and ±100 for the full control effect
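Using tetracycline-induced force-coupled D1 Hek293 cells and a calcium dye, signals were followed for 180 s after compound, then for 180 s after EC80 dopamine, to detect inhibitors.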
* hit, by the source's call; ? = inconclusive; . = no result shown. Shown are actives, neighbours in structure and some others; about 6% of the full set was active somewhere.

SMILES	D1 potentiator	DRD3 antagonist	D1 ag	D3 ag	D1 antag
COc1ccc(S(=O)(=O)NC(=O)C2(C)CCN2C(=O)c2c(C)noc2C)cc1 (stereo not given)	.	5	.	2	.
CN(C)c1ccc(C(=S)N2CCN(c3ccc([N+](=O)[O-])cc3)CC2)cc1	-4	-23	1	-8	-32*
Cc1nc(NC2=NCN(CCc3ccccc3)CN2)nc2ccccc12	1	.	2	.	-14
CCOc1ccccc1NC(=O)CSc1nnc2[nH]c(=O)cc(C)n12	-1	.	0	-17	.
COc1ccc(C2C(=O)N(C3CCCCCC3)CC(=O)N2CCc2ccccc2)cc1 (stereo not given)	-1	.	-3	28	14
Cc1cccc(N2CCN(C(=O)c3ccc(NC(=O)c4nsc5ccccc45)cc3)CC2)c1C	2	.	4	3	-8
CCc1ccc(NC(=O)CSc2nccn2-c2ccc(F)cc2)cc1	5	.	-1	-7	-2
Nc1nc(OCc2ccccc2)c2[nH]cnc2n1	.	-121*	.	-96	.
Cc1ccnc2nc(C(=O)OCCOc3ccc(Cl)cc3)nn12	-4	10	7	5	-37*
CCN(CC)S(=O)(=O)c1cc(NC(=O)c2ccc(Br)s2)ccc1C	-3	-4	27	-2	-33*
Cc1cc(NC(=O)c2c(Cl)cnn2C)no1	5	-71*	1	1	-2
COc1ccc(Cl)cc1C(=O)NNC(=O)C1COc2ccccc2O1 (stereo not given)	-5	12	1	0	0
CCOC(=O)c1cc(S(=O)(=O)Nc2c(C)cc(C)cc2C)[nH]n1	4	.	2	-7	-3
Cc1cc(C)cc(Cn2ncc3c4sc(C)cc4n(C)c3c2=O)c1	0	.	2	.	-6
COc1cccc(N2CCN(C(=O)c3cccnc3)CC2)c1	6	-8	3	2	-39*
CCC(C(=O)Nc1ccccc1C(=O)OC)n1nc(C)c2c(C)n(-c3ccc(C)cc3)nc2c1=O (stereo not given)	0	.	3	9	-1
Cc1cc(C)c(NC(=O)CSC2=Nc3ccccc3C3=NC(CC(=O)NCc4cccs4)C(=O)N23)c(C)c1 (stereo not given)	0	.	-1	9	4
O=C(NC1CC2CCCC(C1)N2Cc1ccccc1)c1cccc(Cl)c1 (stereo not given)	-9	-76*	-1	-11	-12
CC(NC(=O)c1cccnc1)C(c1cccs1)N1CCN(C)CC1 (stereo not given)	.	24	3	3	-39*
O=C(NC1CCCCC1)Sc1ccc(Cl)cc1	-7	-91*	1	0	-28
O=C(c1ccncc1)c1ccc(NC(=O)c2cccs2)cc1	-16	4	12	-1	-35*
O=C(c1ccc(Cl)cc1)c1c[nH]c(C(=O)NNc2cccc(Cl)n2)c1	-2	-4	3	0	-31*
C=C(C)C(=O)OCC(O)COc1ccc(C(C)(C)c2ccc(OCC(O)COC(=O)C(=C)C)cc2)cc1 (stereo not given)	-3	66	18	71*	-13
CCCc1nc2ccccc2c(C(=O)OCC(=O)Nc2ccc(S(=O)(=O)N3CCOCC3)cc2)c1CC	-2	36	5	32*	.
CC(NC(=O)NC(=O)c1ccc(Cl)cc1)c1ccccc1 (stereo not given)	-3	?	16	-14	4
CN(C(=O)CSc1nc2c(c(=O)[nH]1)CCC2)c1ccccc1	3	0	0	1	10
O=C(COc1ccccc1)N(Cc1nnc(-c2ccccc2Cl)o1)C1CC1	1	-24	1	-18	-10
CCOC(=O)c1cc(C#N)c(SC)nc1C	0	4	1	6	2
OC(COc1ccccc1)CN1CCN(CC(O)COc2ccccc2)CC1 (stereo not given)	-8	-30	4	-22	-1
CCOc1ccc(NC(=O)c2c(NCc3sccc3C)sc3c2CCCCC3)cc1	-2	.	0	-19	-7
